In all, about 270,000 compounds went through this assay and about 620 (0.23%) were called active. About 12% were inconclusive and are not listed. Calls come from the whole dose curve; as a rule, active = well fitted inhibition curve with a large enough effect in the polarisation, with a control signal flat (not every such curve was filed as active); inconclusive = small, poorly fitted or top-dose-only effect, or effect the other way, or a change in a side signal; inactive = no such curve, though single readings can be large or run the other way; the % refers to the polarisation. What follows is part of a selection rich in actives, with near analogues and random picks from the rest.
Potency is the fitted concentration of half-maximal effect.

Menin (Homo sapiens), sequence (O00255 whole entry, looked up, the tested form may be a part): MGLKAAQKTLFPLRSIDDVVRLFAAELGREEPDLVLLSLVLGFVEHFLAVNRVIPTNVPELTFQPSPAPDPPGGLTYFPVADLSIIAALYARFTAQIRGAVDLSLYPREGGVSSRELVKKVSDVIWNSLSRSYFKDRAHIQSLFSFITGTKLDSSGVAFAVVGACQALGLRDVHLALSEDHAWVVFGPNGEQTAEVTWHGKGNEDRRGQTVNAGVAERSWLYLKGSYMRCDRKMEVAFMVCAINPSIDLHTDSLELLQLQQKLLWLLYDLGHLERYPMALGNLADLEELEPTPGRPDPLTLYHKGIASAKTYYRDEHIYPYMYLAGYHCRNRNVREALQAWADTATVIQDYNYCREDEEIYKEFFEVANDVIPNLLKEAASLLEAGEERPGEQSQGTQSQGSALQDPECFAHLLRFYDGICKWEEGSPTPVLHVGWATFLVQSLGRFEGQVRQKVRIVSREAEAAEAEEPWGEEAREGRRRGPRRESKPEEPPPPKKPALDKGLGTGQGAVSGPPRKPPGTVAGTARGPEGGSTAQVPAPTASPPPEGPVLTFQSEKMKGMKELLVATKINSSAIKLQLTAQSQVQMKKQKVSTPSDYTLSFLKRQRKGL

For the assay, the target named is Menin (Homo sapiens) (UniProt O00255). Description: qHTS Assay for Inhibitors Targeting the Menin-MLL Interaction in MLL Related Leukemias: Competition With Texas Red Labeled MLL-derived Mutant Peptide. For FP activity change, negative = inhibition: % of control where 0% means no effect. Particulars: fluorescence polarization; series mostly up to 61.6 µM; FP activity change, negative = inhibition: at the top concentration. An excerpt:
qHTS Assay for Inhibitors Targeting the Menin-MLL Interaction in MLL Related Leukemias NIH Chemical Genomics Center [NCGC] NIH Molecular Libraries Probe Centers Network [MLPCN] MLPCN Grant: MH084875-01A1 Assay Submitter (PI): Jolanta Grembecka, Tomasz Cierpicki, University of Virginia Translocations of the MLL (Mixed Lineage Leukemia) gene are frequently found in human leukemias affecting both children and adults. Fusion of MLL to one of more than 60 genes results in generation of oncogenic proteins upregulating Hox genes, which are vital to blood cell development. Patients harboring fusion of the MLL gene suffer from aggressive leukemias and respond poorly to available therapies. All of the oncogenic fusion proteins have a preserved N-terminal fragment of MLL that has been identified to interact with menin. It has been recently discovered that association with menin is critical to the leukemogenic activity of the MLL fusion oncoproteins. Selective targeting of the menin-MLL interaction could provide an attractive therapeutic approach to develop novel drugs for MLL-related leukemias. Small molecules blocking the menin-MLL interaction should reverse the oncogenic potential of MLL fusion proteins. We have developed and optimized a fluorescence polarization-based assay for the identification of Menin-MLL inhibitors. The assay was run employing two different MLL-derived peptides. The present assay uses a 12 amino acid peptide labeled with fluorescein at its N-terminus. This peptide consists of the menin high affinity binding motif from MLL and is potently bound by menin. Another peptide with a mutated sequence, labeled with Texas Red, was used in parallel as a less stringent screen for inhibitors.
The Menin protein, the MLL-wild type (w.t.) derived peptide (N-terminal 12 amino acids), the MLL-derived peptide labeled with Texas Red and the MLL-w.t. peptide labeled with Fluorescein were kindly supplied by laboratory of Dr. Jolanta Grembecka, University of Virginia. All protein and peptide solutions were stored in single use aliquots at -80C. The Eu3+ Cyrptate-conjugated mouse monoclonal antibody anti-6 Histidine (Eu3+-AB) and the Streptavidin-XL665 conjugate (XL665) were purchased from Cisbio International (Bedford, MA). All antibody and XL665 conjugate solution stocks were stored in single use aliquots at -20C. The Buffer components for all assays were purchased from Sigma-Aldrich (St. Louis, MO) and Invitrogen (Carlsbad, CA). FP Assay Reagents: 1. FP reaction buffer: 50 mM Tris-HCl pH 7.5, 50 mM NaCl, 1mM DTT. Before use, 0.05% BSA is added. 2. Menin protein, MLL-w.t. labeled with fluorescein, MLL-mutant peptide labeled with texas red. Stored in singe use aliquots at -80C. 3. MLL-w.t. unlabeled peptide as positive control: 10 uM final in FP buffer. FP Assay Procedure: 1. Prepare Menin at 200 nM, MLL-w.t.-fluorescein at 25 nM, and MLL-mutant-texas red at 50 nM mixture in FP buffer. 2. Prepare Menin at 200 nM, MLL-w.t.-fluorescein at 25 nM, MLL-mutant-texas red at 50 nM, and 10 uM MLL-w.t. unlabeled mixture in FP buffer. 3. Prepare MLL-w.t.-fluorescein at 25 nM and MLL-mutant-texas red at 50 nM mixture in FP buffer. 3. Dispense 4 ul per well of reagent in step 1 in columns 2, 4 - 48 in a black 1536 well plate, dispense 4 ul per well of reagents from steps 2 and 3 in columns 1 and 3 respectively. Incubate plate at ambient for 15 minutes. 4. Transfer 23 nl per well of compound to plate and incubate at ambient for 1 hr. 5. Read fluorescence polarization for each label using the PerkinElmer Envision. Envision protocol for fluorescein: FITC FP Dual Enh Mirror, Excitation filter 480, Emission filter (1) P-pol 535, Emission filter (2) S-pol 535 Envision protocol for texas red: FP Dual Enh Mirror, Excitation filter 555, Emission filter (1) P-pol 632, Emission filter (2) S-pol 632
(Quantitative high-throughput screening tests each substance at several concentrations.)
Turning to `COc1cccc(/C=C2\Sc3ccc(C(=O)NCC4CCCO4)cc3N(C)C2=O)c1` (centres undefined), the “FP activity change, negative = inhibition” value was 36.8% (inactive).

For `COc1ccc(NC(=O)CN2C(=O)CSc3ccc(S(=O)(=O)N4CCC(C)CC4)cc32)cc1`, the “FP activity change, negative = inhibition” value was 32.8% (inactive).

As to `CC(C)C(C)NC(=O)COc1nc2ccccc2nc1N(C)C1CCCCC1` (centres undefined), the “FP activity change, negative = inhibition” value is -8.68% (inactive).

`FC(F)(F)c1nnc2c3ccccc3c(Cl)nn12`: the “FP activity change, negative = inhibition” value is -2.32% (inactive).

Take `COc1ccc(NC(=O)c2cc(-c3cc(OC)c(OC)c(OC)c3)nc3ccccc23)c(OC)c1`: the “FP activity change, negative = inhibition” value was 13.1% (inactive).

`c1cnc(Nc2nc(-c3ccc4ccccc4c3)cs2)nc1`: the Potency is 17.8 µM (active).

For `CCC(C)(C)NC(=O)C(c1ccc(OC)cc1)N(C(=O)CCC(=O)Nc1cc(C)on1)c1ccc(OC)cc1OC` (centres undefined), the “FP activity change, negative = inhibition” value is -17.8% (inactive).

In the case of `Cc1ccc(N(Cc2cc(=O)[nH]c3ccccc23)C(=O)CCl)cc1`, the Potency is 10 µM (active).

Turning to `COc1ccccc1NC(=O)c1cc(N2C(=O)C3C4CCC(C4)C3C2=O)ccc1Cl` (centres undefined), the “FP activity change, negative = inhibition” value is 19.8% (inactive).

Regarding `CCOC(=O)c1ccc(NC(=O)c2ccc(NC(=O)C3CCCO3)cc2)cc1` (centres undefined), the “FP activity change, negative = inhibition” value is 28.3% (inactive).

Turning to `COc1ccc(CCNC(=O)CSCc2ccc(Br)cc2)cc1OC`, the “FP activity change, negative = inhibition” value was -14.4% (inactive).

For the compound `O=C(COC(=O)c1cccs1)Nc1ccccc1Cl`, the “FP activity change, negative = inhibition” value was 0.3% (inactive).

As to `Cc1nc2ccccc2c(=O)n1Cc1ccc([N+](=O)[O-])cc1`, the “FP activity change, negative = inhibition” value is -0.0877% (inactive).

In the case of `O=C(NNC(=O)c1cc2c(s1)CCCC2)c1ccccc1`, the “FP activity change, negative = inhibition” value was 2.97% (inactive).

As to `CC1CCCN(CC(=O)Nc2cc(Cl)ccc2Oc2ccccc2)C1` (centres undefined), the “FP activity change, negative = inhibition” value was -19.8% (inactive).

As for `CC(Cc1cccs1)N(Cc1ccc(Cl)cc1)C(=O)c1ccncc1` (centres undefined), the “FP activity change, negative = inhibition” value is -15.9% (inactive).

For `CCOc1cccc(C(=O)Nc2nnc(-c3cccs3)s2)c1`, the “FP activity change, negative = inhibition” value is -22.3% (inactive).

As for `CCN(CC)CCCNC(=O)COc1ccc2oc3c(c2c1)CCCC3`, the “FP activity change, negative = inhibition” value was -9.91% (inactive).

For the compound `Cc1c(C(=O)NCC(c2ccco2)N2CCCC2)oc2ccc(Cl)cc12` (centres undefined), the “FP activity change, negative = inhibition” value was -16.2% (inactive).

As to `CCN(CC)c1ccc(C(=O)Nn2c(C)nc3ccccc3c2=O)cc1`, the “FP activity change, negative = inhibition” value is -13.2% (inactive).

In the case of `N#Cc1ccc(-c2ccc(Cl)cc2)nc1Oc1ccc(F)cc1`, the Potency is 20 µM (active).

In the case of `CC1CCCCC1NC(=O)CCS(=O)(=O)c1ccc2c(c1)NC(=O)CO2` (centres undefined), the “FP activity change, negative = inhibition” value was -10.4% (inactive).

As for `COc1ccc(CCNC(=O)c2cnc(Cl)c(Cl)c2)cc1`, the “FP activity change, negative = inhibition” value is 13.2% (inactive).

Turning to `CCCNC(=O)CCc1c(C)nc2c(c(C)nn2-c2ccc(C)cc2)c1C`, the “FP activity change, negative = inhibition” value is 11.6% (inactive).

For the compound `O=C(c1ccccc1)N1CCC(CC2CC(c3ccc(Cl)cc3)=NO2)(C(=O)NCC2CCCCC2)CC1` (centres undefined), the “FP activity change, negative = inhibition” value is 1.11% (inactive).

Regarding `COc1ccc(C2CC(O)(c3ccccc3)Oc3cc(C)cc(C)c32)cc1` (centres undefined), the “FP activity change, negative = inhibition” value was 25% (inactive).

Consider `COc1cccc(OCC(O)CNC(=O)c2oc3c(C)c(C)ccc3c2C)c1` (centres undefined), for which the “FP activity change, negative = inhibition” value is -16.1% (inactive).

With `COC(=O)c1cc(S(=O)(=O)NCC2CCN(Cc3ccc(Cl)cc3)CC2)cn1C`, the “FP activity change, negative = inhibition” value was -0.368% (inactive).

Consider `COC(=O)c1ccccc1NC(=O)C1CCN(C(=O)N2CCOc3ccccc32)CC1`, for which the “FP activity change, negative = inhibition” value was -28.1% (inactive).

These data come from PubChem BioAssay AID1768 (National Center for Advancing Translational Sciences (NCATS), 2009).
